# Measurements from PMC4336329 (PLoS ONE, 2015).
# The campaign covered roughly 310,000 compounds. About 14,000 (4.5%) showed an effect of 50% or more. The effect is printed as a negative number. The list comes from a sample in which strong results are over-represented; it also holds similar structures and randomly drawn compounds.
# Target: human ether-à-go-go-related gene (hERG) potassium channel (human, UniProt Q12809)
# Assay: primary screen, population patch clamp on CHO cells stably expressing hERG; higher = less effect of the substance
# 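Further: peak tail current of the secondary pulse compared with the same well before compound.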
# human ether-à-go-go-related gene (hERG) potassium channel, sequence (Q12809 whole entry, looked up): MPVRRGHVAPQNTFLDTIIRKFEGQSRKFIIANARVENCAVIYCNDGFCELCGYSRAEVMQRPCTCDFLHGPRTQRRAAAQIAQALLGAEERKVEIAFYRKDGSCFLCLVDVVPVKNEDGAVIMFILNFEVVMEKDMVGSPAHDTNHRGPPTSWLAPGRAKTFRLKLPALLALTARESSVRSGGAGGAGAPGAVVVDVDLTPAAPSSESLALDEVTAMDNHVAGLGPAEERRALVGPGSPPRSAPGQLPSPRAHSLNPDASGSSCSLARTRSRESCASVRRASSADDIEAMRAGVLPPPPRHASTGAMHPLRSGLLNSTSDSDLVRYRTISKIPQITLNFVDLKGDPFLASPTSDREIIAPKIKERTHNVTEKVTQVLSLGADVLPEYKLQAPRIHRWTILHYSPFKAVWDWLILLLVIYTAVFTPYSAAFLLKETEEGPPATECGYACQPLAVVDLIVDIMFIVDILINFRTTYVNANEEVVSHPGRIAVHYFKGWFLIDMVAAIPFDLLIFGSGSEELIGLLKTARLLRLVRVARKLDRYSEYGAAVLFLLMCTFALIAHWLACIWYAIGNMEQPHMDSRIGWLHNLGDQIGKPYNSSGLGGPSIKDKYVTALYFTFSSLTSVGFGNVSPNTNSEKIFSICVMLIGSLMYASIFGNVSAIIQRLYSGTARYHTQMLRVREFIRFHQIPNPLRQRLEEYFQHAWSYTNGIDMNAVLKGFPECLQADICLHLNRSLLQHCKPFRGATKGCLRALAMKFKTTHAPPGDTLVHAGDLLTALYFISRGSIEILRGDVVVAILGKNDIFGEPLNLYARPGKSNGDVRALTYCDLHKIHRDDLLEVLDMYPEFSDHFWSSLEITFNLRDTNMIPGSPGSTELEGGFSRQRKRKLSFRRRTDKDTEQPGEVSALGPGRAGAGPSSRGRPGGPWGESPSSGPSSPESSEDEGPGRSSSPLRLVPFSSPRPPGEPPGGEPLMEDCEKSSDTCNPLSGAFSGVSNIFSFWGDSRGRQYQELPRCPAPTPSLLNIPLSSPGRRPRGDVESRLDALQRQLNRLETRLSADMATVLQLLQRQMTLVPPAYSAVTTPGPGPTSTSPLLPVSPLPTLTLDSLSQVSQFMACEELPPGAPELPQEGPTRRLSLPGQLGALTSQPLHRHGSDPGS
row,SMILES,"hERG current change (%, negative = inhibition) at 10uM [%]"
1,CCN1CCN(c2nc(Nc3ccc(C)c(C)c3)nc(N)c2[N+](=O)[O-])CC1,-75
2,COc1ccc(-c2noc(CCC(=O)NCCCN3CCC(C)CC3)n2)cc1,-5.81
3,COc1ccccc1N1CCN(CC(O)COc2ccc3c(c2)OCO3)CC1.Cl (stereo not shown),-33.7
4,COc1cccc(OCc2ccc(Cl)cc2)c1C#N,19.6
5,COc1cc(OC)cc(C(=O)O/N=C(\N)c2ccccn2)c1,7.21
6,COC(=O)c1ccccc1NC(=S)NC(NC(=O)c1ccccc1[N+](=O)[O-])C(Cl)(Cl)Cl (stereo not shown),-1.4
7,O=C(CN(Cc1ccccc1Cl)C(=O)c1csnn1)NCc1ccccc1,-24
8,Cc1ccc(S(=O)(=O)N2CCCCC2)cc1NC(=O)CCc1nc2ccccc2c(=O)[nH]1,-24.3
9,Cc1ccc(C(C(=O)NCc2ccc(F)cc2)N(C(=O)c2csnn2)C2CC2)o1 (stereo not shown),-56.7
10,COc1cccc(CCNCc2cccc(C(F)(F)F)c2)c1.O=C(O)C(=O)O,-3.46
11,COC(=O)C1=NNC2(c3ccc(C)cc3)C(=O)N(c3ccc(C)cc3)C(=O)C12 (stereo not shown),16.5
12,CCn1c(SCC(=O)NC2CCCc3ccccc32)nnc1-c1cccs1 (stereo not shown),-24.6
13,CC(C)=CC(=O)N1CCC(N2CCC(C(=O)N3CCOCC3)CC2)CC1,28.3
14,c1cncc(CNc2ncnc3sc4c(c23)CCCC4)c1,-78
15,Cc1ccc(CNC(=O)CCSCc2ccc(C)cc2)cc1,-2.27
16,O=C(CCCc1nc2ccccc2s1)NCc1ccc(F)cc1,-37.4
17,Cc1noc(NS(=O)(=O)c2ccc(N3CC(O)=C(c4ccccc4)C3=N)cc2)c1C,20.5
18,Cc1ccc(S(=O)(=O)C2(C(=O)NCc3ccccc3Cl)CC2)cc1,-15.2
19,CCCNC(=O)C(Cc1cccc(OC)c1)NC(=O)c1ccc(C#N)cc1 (stereo not shown),-7.8
20,O=C(c1ccc(Br)cc1)N1CCCc2ccccc21,-6.19

row,SMILES,"hERG current change (%, negative = inhibition) at 10uM [%]"
1,O=C(Nc1ncccc1O)c1ccc(Cl)c(S(=O)(=O)N2CCCCCC2)c1,-61
2,Cc1ccc2cc3cc(C(=O)NCCC(C)C)oc3nc2c1,8.43
3,CC(=O)N1CCN(S(=O)(=O)c2cccc(C(=O)N(Cc3ccccc3)c3ccc(C)cc3)c2)CC1,-61.2
4,O=C(COc1ccc(Cl)cc1)N1CCN(C2CCCC2)CC1.O=C(O)C(=O)O,-83.2
5,O=C1CN(C(=O)/C=C/c2cccc(Cl)c2)c2ccccc2N1,-21.4
6,O=S(=O)(c1ccccc1)N1CCN(CCc2ccccc2)CC1,14.2
7,OC(CNCc1ccccn1)c1ccccc1 (stereo not shown),-3.94
8,O=C(NCCCN1CCCC1=O)c1cc(-c2ccc3c(c2)OCO3)nc2ccccc12,-4.06
9,COc1cc(OC)c(CN2CCC(Cc3ccccc3)CC2)cc1Br,-70.9
10,Cc1ccc(C(=O)c2coc3ccc(O)c(CN4CCN(C)CC4)c23)cc1,-51.2
11,Cn1c(CCNC(=O)C(C)(C)C)nc2ccccc21,16.4
12,O=C(Cc1ccc(F)cc1)Nc1nnc(SCC(=O)NC2CCCC2)s1,1.56
13,c1ccc(-n2nnc3ccccc32)nc1,3.7
14,Cc1csc2c(N3CCN(C(=O)Nc4ccccc4)CC3)ncnc12,-25.4
15,CC(C)(C)c1ccc(-c2noc(CCC(N)=O)n2)cc1,-11
16,COc1cc(OC)c(S(=O)(=O)NC(C)C)cc1S(=O)(=O)NC(C)C,2.64
17,CCNc1nc(NCC)nc(N/N=C/c2ccc(Br)cc2)n1,-74.6
18,Cl.NCCCNc1ccc([N+](=O)[O-])cc1C(F)(F)F,-15
19,CS(=O)(=O)c1ccc2nc(NC(=O)c3cc(-c4ccccc4)nn3-c3ccccc3)sc2c1,8.38
20,CC1CC(C)CN(CCCCOc2ccc([N+](=O)[O-])cc2)C1.O=C(O)C(=O)O (stereo not shown),-78.8

row,SMILES,"hERG current change (%, negative = inhibition) at 10uM [%]"
1,Cc1ccc2nc(N/N=C\c3ccc([N+](=O)[O-])o3)nc(-c3ccccc3)c2c1,-72.6
2,COC(=O)C1CN(C(=O)C(C)Oc2ccccc2F)c2ccccc2O1 (stereo not shown),15.6
3,COc1ccc(-c2nnc(SCC(=O)N(C)C3CCS(=O)(=O)C3)n2N)cc1OC (stereo not shown),19.8
4,COc1ccc(NC(=O)CN(C)CC(=O)Nc2cccc(C(C)=O)c2)cc1,18.5
5,CCCCCCCCCCCCCCCC[N+](C)(C)CCN(Cc1ccc(OC)cc1)c1ncccn1.[Br-],-75
6,O=C(COc1ccccc1)N1CCN(C(=O)c2cccc(F)c2)CC1,-7.92
7,Cn1c(CCN2CCCCCC2)nc2cc(NC(=O)Nc3ccccc3)ccc21,-35.7
8,c1ccc(Cn2nnnc2C(c2ccccc2)N2CCN(c3nc4ccccc4s3)CC2)cc1 (stereo not shown),-11.7
9,COc1ccc(-n2nc(C(=O)N3CCC(N4CCCCC4)CC3)c3c4ccccc4n(C)c3c2=O)cc1,7.1
10,CC(=O)Oc1ccc(/C=N/NC(=O)CCSc2ccccc2)cc1,-8.83
11,O=C(Nc1ccccc1N1CCCC1)c1ccc(Br)o1,-22.4
12,O=C(O)c1ccc(/C=C/c2nc3sc4c(c3c(=O)[nH]2)CCC4)cc1,14.2
13,CCCOc1ccc(OCCSc2ncccn2)cc1,-2.55
14,O=C1COc2ccc(C(=O)COc3ccc([N+](=O)[O-])cc3)cc2N1,8.2
15,Cc1cc(C)cc(NC(=S)Nc2ccccn2)c1,-8.14
16,COc1ccc2c(c1)C(c1ccccc1)=NNC(c1ccco1)=N2,-15.7
17,CCOC(=O)c1sc(=S)n(-c2ccc(OC)cc2)c1C,-51.1
18,O=C(CN1C(=O)c2cccc3cccc(c23)C1=O)N1CCCCC1,0.0571
